Measured values reported in PubChem BioAssay AID624330 (Southern Research Specialized Biocontainment Screening …, 2012).
The whole screen tested about 340,000 compounds, of which about 2,100 (0.62%) were called active.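 How the source made its calls: active means first-screen hits whose inhibition reached a set limit at any dose in the follow-up dose series; inconclusive means inhibition above the set first-screen limit but never retested; inactive means the rest.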 Not all results are given here. Results with a measured potency or affinity are listed apart.

Target: Rac GTPase-activating protein 1 (Homo sapiens) (UniProt Q9H0H5)
Sequence (Q9H0H5 whole entry, looked up): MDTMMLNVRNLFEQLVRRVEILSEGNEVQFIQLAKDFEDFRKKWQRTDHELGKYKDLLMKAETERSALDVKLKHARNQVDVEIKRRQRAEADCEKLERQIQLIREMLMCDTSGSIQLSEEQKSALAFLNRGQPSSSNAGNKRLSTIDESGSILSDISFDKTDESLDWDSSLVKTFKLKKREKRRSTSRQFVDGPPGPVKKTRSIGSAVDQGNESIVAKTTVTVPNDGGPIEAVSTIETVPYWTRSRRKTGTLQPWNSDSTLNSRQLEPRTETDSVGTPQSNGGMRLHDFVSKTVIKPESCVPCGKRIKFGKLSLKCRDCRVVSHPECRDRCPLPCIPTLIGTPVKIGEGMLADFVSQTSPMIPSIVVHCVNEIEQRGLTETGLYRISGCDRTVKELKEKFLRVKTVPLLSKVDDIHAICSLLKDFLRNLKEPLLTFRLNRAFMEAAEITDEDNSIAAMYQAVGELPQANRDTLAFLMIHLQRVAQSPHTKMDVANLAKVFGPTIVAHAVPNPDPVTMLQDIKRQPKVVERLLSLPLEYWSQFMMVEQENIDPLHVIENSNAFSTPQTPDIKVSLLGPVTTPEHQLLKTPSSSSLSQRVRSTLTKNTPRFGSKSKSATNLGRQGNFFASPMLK
Experiment: blockers of MgcRacGAP-driven Rac1 GTP hydrolysis – biochemical, ADP Hunter fluorescence, primary and confirmatory, confirmation (AID 624330);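 further: fluorescence reports GDP produced by GAP-driven GTP hydrolysis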
Conditions: MgcRacGAP-stimulated Rac1 GTP hydrolysis, at 30 µM, hits give high values, GST-tagged Rac1 F28L mutant substrate

inhibition, inactive:
Cc1cccc(N2CCN(C(=O)C3CCC(=O)N(Cc4ccccc4F)C3)CC2)c1C (stereo not drawn) -9.79%
CCn1cc(/C=C(\NC(=O)c2ccccc2)C(=O)N2CCOCC2)c2ccccc21 9.74%
Nc1no[n+]([O-])c1-c1ccccc1 7.71%
CCCC(=O)Nc1cc(-c2nc3ncccc3o2)ccc1Cl 6.17%
O=C(O)CCn1cc(C(=O)O)c(-c2ccccc2)n1 9.41%
Cc1ccc(-c2nn(CCC(=O)O)cc2/C=C\C(=O)c2ccc(Br)cc2)cc1 -9.64%
NC(=S)N/N=C/c1cn(CCC(=O)O)nc1-c1cccc(Br)c1 12.2%
O=C(O)CCn1cc(/C=C2/NC(=S)N(c3ccccc3)C2=O)c(-c2ccccc2)n1 7.18%
O=C(O)CCn1cc(/C=C2\NC(=S)N(c3ccccc3)C2=O)c(-c2ccc(Br)cc2)n1 0.36%
O=Cc1cn(CCC(=O)O)nc1-c1cccc(Br)c1 -0.73%
Cc1ccc(C2=NN3C(=O)c4ccccc4C3C2)cc1 (stereo not drawn) -20.3%
COCCC(=O)N1CCCC(C(=O)c2ccccc2SC)C1 (stereo not drawn) 1.95%
COc1ccc(-n2nnnc2SCC(=O)Nc2cccc(O)c2)cc1 8.11%
CCOC(=O)C1(Cc2cccc(OC)c2)CCN(Cc2cccc3cnccc23)CC1 -0.92%
O=C(C=Cc1ccco1)N1CCOCC1 8.8%
CN(C)c1ccc(C=C2C=C(c3ccccc3)OC2=O)cc1 -3.66%
Cc1ccc(C=C2C=C(c3ccccc3)OC2=O)cc1 11.5%
NC(=S)Cc1ccccc1Cl 8.51%
O=C(O)c1ccc(O)cc1O 6.35%
OC(CCN1CCCCC1)(c1ccccc1)C1C[C@@H]2C=C[C@H]1C2 (stereo partly drawn) 0.59%
CCN(CC)Cc1c(O)ccc2cc(-c3nc4ccccc4n3C)c(=O)oc12 2.29%
CCCCn1c(=O)c(CCC(=O)O)nc2ccccc21 -3.87%
CCc1cc(-c2n[nH]c(C)c2-c2nc3ccccc3n2C)c(O)c(CN2CCN(C)CC2)c1O 1.55%
CCc1cc2c(=O)c(-c3nc4ccccc4n3C)c(COCC(=O)O)oc2cc1O 3.02%
CCOC(=O)C1CCCN(C(=O)c2ccccc2[N+](=O)[O-])C1 (stereo not drawn) 3.25%
CCCCC/C=C/C1=CC(=O)C[C@H](c2ccc3c(c2)OCO3)C1 5.09%
CN(Cc1ccno1)Cc1cn(Cc2ccccc2)nc1-c1ccc2c(c1)OCO2 9.52%
COc1ccc(CCNC(=O)COC(=O)C2COc3ccccc3O2)cc1 (stereo not drawn) 2.96%
CC(=O)N1CCN(S(=O)(=O)c2cccc(C(=O)NCCc3ccc(Cl)cc3)c2)CC1 5.57%
CCOc1ccc(Oc2ccccc2NC(=O)C2=COCCO2)cc1 -5.82%
OCCCNCc1cccc2ccccc12 -2.77%
OCCCNc1c2ccccc2nc2ccccc12 9.86%
COCCCNC(=O)C[C@H]1C[C@H](C(=O)N(C(C)C)C(C)C)[C@@]2(C)c3[nH]c4ccc(Cl)cc4c3CCN2C1=O 4.5%
Cc1ccc(S(=O)(=O)NNC(=O)CCC(=O)Nc2ccccc2Cl)cc1 7.64%
C(/CCc1ccccc1)=N\n1cnnc1 8.49%
O=C(O)c1ccc2c(c1)C(=O)N(Cc1ccco1)C2=O -0.17%
O=C1C(=Cc2ccco2)C(=O)c2ccccc21 12.3%
O=C(O)c1ccc2c(c1)C(=O)/C(=C/c1ccccc1)C2=O 31.4%
Cc1ccc(C=C2C(=O)c3ccccc3C2=O)o1 8.39%
CCN(CC)c1ccc(C(=O)O)cc1 -7.19%
Cc1ccc(C(=O)O)cc1-c1ccc(C=C2C(=O)c3ccccc3C2=O)o1 12.9%
O=C(CN(Cc1ccccc1)C(=O)c1csnn1)NCc1ccc2c(c1)OCO2 -2.73%
CCOc1ncccc1C(=O)OCCCC(=O)c1ccc(Br)cc1 2.15%
COc1ccc(-n2c(-c3ccc(Cl)cc3Cl)n[nH]c2=S)c(OC)c1 -9.67%
COc1cccc(NC(=S)N(CCc2c(C)[nH]c3ccccc23)Cc2cccs2)c1 6.48%
COc1ccc(C(=O)Nc2ccc(C(=O)Nc3nccs3)cc2)cc1[N+](=O)[O-] 10%
CC1=Nc2cccc3cccc(c23)N1 -4.86%
Fc1ccc(C2=Nc3cccc4cccc(c34)N2)cc1 16.5%
CCOC(=O)C1CCCN(C(=O)C2CCN(C(=O)Nc3ccccc3)CC2)C1 (stereo not drawn) 4.05%
CCOC(=O)C1CCCN(C(=O)Nc2ccccc2)C1 (stereo not drawn) 0.14%
O=C(Nc1ccccc1)NC1(C(=O)N2CCC(O)CC2)CCCCC1 5.54%
OC1CCN(C(=S)Nc2ccc(Oc3ccccc3)cc2)CC1 -10.8%
CCCOCC(O)CCc1n[nH]c(=S)n1-c1ccccc1 (stereo not drawn) -1.65%
Cc1ccc(C(=O)COc2ccc3ccc(=O)oc3c2)cc1 8.86%
Cc1cc(C)n(C(=O)c2ccc(NC(=O)C3COc4ccccc4O3)cc2)n1 (stereo not drawn) -9.3%
CC(C)c1onc(C(=O)N2CCN(Cc3ccccc3)CC2)c1[N+](=O)[O-] -1.76%
CNc1ncnc(Sc2nc(N)nc3nc[nH]c23)c1[N+](=O)[O-] -4.52%
Nc1nc(SCc2ccccc2)c2[nH]cnc2n1 5.48%
COc1ccc(/C=N/Nc2ccc(C(=O)O)cc2)c(OC)c1OC 5.84%
COC(=O)c1ccc(/C=C/C(=O)O)cc1 14.6%
C[N+]1=C(/C=C/Nc2ccccc2Cl)C(C)(C)c2ccccc21 -5.94%
COC(=O)c1ccc(C(=O)OC)c(NC(=O)COC(=O)c2ccc(OC)c(OC)c2OC)c1 -0.19%
COC(=O)c1ccc2c(c1)C(=O)/C(=C/c1ccc(O)cc1)O2 30.8%
COC(=O)c1ccc2nc(C)c(C)nc2c1 2.34%
COC(=O)c1cn(Cc2ccccn2)c(=O)c2ccccc12 1.41%
O=C(Nc1ccc(N2CCN(C(=O)c3ccccc3)CC2)cc1)c1cccnc1 4.32%
CCn1cc(C(=O)OCC(=O)Nc2ccc(C(C)C)cc2)c(=O)c2ccc(C)nc21 3.76%
CC(Sc1nnnn1-c1ccc(O)cc1)C(=O)NNC(=O)c1ccc(F)cc1 (stereo not drawn) 2.11%
O=C(NCCN1C(=O)S/C(=C/c2ccccc2)C1=O)C1CC(=O)N(Cc2ccccc2)C1 (stereo not drawn) 7.02%
Cc1c(C)n(CC(O)CNc2ccccc2)c2ccccc12 (stereo not drawn) 20.8%
Cc1c(C)n(CC(O)CNCCO)c2ccccc12 (stereo not drawn) 18.2%
CN1CC(=O)N/C1=N\C(=O)Nc1ccc2c(c1)N(C)C(=O)CS2 2.74%
COc1cc(/C=C/C(=O)OCC(=O)NC(=O)NC(C)(C)C)cc(OC)c1OC 8.1%
COc1ccc(/C=C/C(=O)OCC(=O)NC(=O)NC(C)(C)C)cc1 2.69%
COc1cc(/C=C/C(=O)OCC(=O)NC(=O)NC(C)C)cc(OC)c1OC 6.89%
COc1cc(/C=C/C(=O)OCC(=O)NC(=O)NC(C)C)ccc1OCC#N 0.8%
O=C1c2ccccc2NC(c2ccc([N+](=O)[O-])cc2)N1O (stereo not drawn) 4.29%
O=S(=O)(Nc1cccc(S(=O)(=O)N2CCOCC2)c1)c1ccc(Cl)s1 -0.61%
CCc1nc2sccc2c(=O)n1N -1.25%
O=C(CNC(=O)c1ccccc1)NCCc1ccc(O)c(O)c1 10.9%
CCN(Cc1ccncc1)Cc1ccc(Br)cc1 28%
CCN(Cc1ccncc1)Cc1cn[nH]c1-c1ccc(OC)cc1F -2.02%
CCN(Cc1ccccc1)Cc1ccc(OCc2ccccc2)c(OC)c1 10.8%
COc1ccc(CNCc2ccncc2)c(OC)c1 5.34%
COc1ccc(NC(=O)C2CCN(S(=O)(=O)c3c(C)noc3C)CC2)cc1 8.66%
Cc1cc(C)n2nc(CC(=O)NNC(=O)COc3cccc(C)c3C)nc2n1 -3.96%
CCCCOCCCNC(=O)c1ccc(OC)cc1 4.46%
Cc1cc(Cl)ccc1N(CC(=O)N(C)Cc1ccccc1)S(C)(=O)=O 18.6%
CCC(SC1=N/C(=C/c2ccccc2OC)C(=O)N1c1ccccc1)C(=O)Nc1cc(C)on1 (stereo not drawn) 12.8%
O=c1[nH]c(SCc2ccccc2)nc2c1cnn2-c1ccc(F)cc1 14%
Cc1cc(C)n2nc(C(=O)OCC(=O)N(C)CC(=O)Nc3ccccc3Cl)nc2n1 1.5%
CC(C)CO/C(=N/S(=O)(=O)c1ccccc1)c1ccccc1 5.75%
CS/C(=N\S(=O)(=O)c1ccccc1)c1ccccc1 5.35%
COc1cc(/C=N/NC(=O)C2c3ccccc3Oc3ccccc32)ccc1O 5.77%
O=C(N/N=C\c1cccnc1)C1c2ccccc2Oc2ccccc21 3.36%
Cn1cc(CN2CCC(C(=O)Nc3cccc(-c4cccc(F)c4)c3)CC2)cn1 5.69%
c1ccc(NC2=NCCN2CC2CCCCCC2)cc1 7.17%
O=C(CSc1nnc(-c2cccnc2)o1)Nc1cccc(Cl)c1 4.31%
